Records with an inconclusive call do not appear. Values without a mark were called inactive. Activity calls are given as the source filed them. Calls follow the shape of the dose curve; as a rule, active = well fitted cell-killing curve with a large enough effect in the repeat runs; inconclusive = weak or mixed curves, or effect the other way; inactive = flat fitted curve, though single readings scatter.
Assay: cAMP Responsive Elements (CRE) small molecule antagonists, cell-based qHTS assay: qHTS cell viability counter screen (AID 2060913); also: nearly all actives have a fitted effect of over 40% in size
Details: CRE-bla HEK293T viability, CellTiter-Glo luminescence, 5 h; series mostly up to 92.4 µM; viability change, negative = cytotoxic: at the top concentration
How it was run: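 HEK293T CRE-bla, 2,000 cells/well, 18 h preincubation; cpd in DMSO + NKH477 0.25 uM final, 3 h 37 C/5% CO2; LiveBLAzer 2 h RT, then CellTiter-Glo 30 min RT, luminescence.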
% is scaled to controls: 0 for no effect and ±100 for the full control effect.

| Compound | Potency | viability change, negative = cytotoxic |
| --- | --- | --- |
| CCCCCCCCC/C=C/CC1CC(=O)OC1=O (centres undefined) | inactive | – |
| Cc1cccc(S(=O)(=O)O)c1C | – | 0.0109% |
| C/C=C/C=N/NC(=O)c1ccncc1 | – | 3.06% [at 42.5 µM] |
| CCCCCCCCOC(=O)CCCCCCCCC(=O)OCCCCCCCC | – | 9.66% |
| CC(C=O)Cc1ccc(C(C)(C)C)cc1 (centres undefined) | inactive | – |
| Cc1cc2cc3c(C)cc(=O)oc3c(C)c2o1 | – | 7.45% [at 42.5 µM] |
| Cc1cc(C)c(S(=O)(=O)O)cc1N=Nc1cc(S(=O)(=O)O)c2ccccc2c1O | – | 9.62% |
| O=C(Oc1ccccc1)c1ccc(O)cc1 | inactive | – |
| NC(=O)c1ccccc1O | inactive | – |
| O=C(Cn1ccnc1[N+](=O)[O-])NCCO | – | 6.24% [at 42.5 µM] |
| C=CCCCCCCCCCCCCCCCC | – | -4.37% [at 8.39 µM] |
| CCOC(=O)C(C)C(C)=O (centres undefined) | – | -7.86% |
| CCC(C)(C)CC | – | -10.5% |
| C[C@@H](O)[C@H]1C(=O)N2C(C(=O)O)=C(S[C@@H]3CN[C@H](CNS(N)(=O)=O)C3)[C@H](C)[C@H]12 | – | 1.01% [at 42.5 µM] |
| CN1C[C@H](C(=O)N[C@]2(C)O[C@@]3(O)[C@@H]4CCCN4C(=O)[C@H](Cc4ccccc4)N3C2=O)C[C@@H]2c3cccc4[nH]cc(c34)C[C@H]21 | – | 4.35% [at 42.5 µM] |
| CCc1cccc(CC)c1N(COC)C(=O)CS(=O)(=O)O | – | 5.57% |
| N=c1nc(N2CCCCC2)cc(N)n1O | – | 6.71% [at 42.5 µM] |
| CC/C=C\CCCCO | – | 2.73% |
| O=C1O[C@@H]2[C@@H](O)[C@H](O)O[C@@H]2[C@H]1O | – | 5.3% |
| CCCC[N+](C)(CCCC)CCCC | – | -0.253% |

| Compound | Potency | viability change, negative = cytotoxic |
| --- | --- | --- |
| C[n+]1ccn(CCO)c1 | inactive | – |
| CO[C@@]1(NC(=O)CSCC#N)C(=O)N2C(C(=O)O)=C(CSc3nnnn3C)CS[C@@H]21 | – | 1.05% [at 42.5 µM] |
| COC(=O)C1=C(C)NC(C)=C(C(=O)OCC(C)C)C1c1ccccc1[N+](=O)[O-] (centres undefined) | inactive | – |
| COc1nc(C)nc(NC(=O)NS(=O)(=O)c2ccccc2OCCCl)n1 | – | 0.931% |
| C=CC(C)(CCC=C(C)C)OC(=O)CC(C)C (centres undefined) | – | 4.45% |
| c1ccc(SSc2ccccc2)cc1 | – | -9.12% |
| CC(C)(C)NCC(O)COc1cccc2c1C[C@H](O)[C@H](O)C2 (some centres undefined) | – | 3.06% [at 42.5 µM] |
| CCCCCCOC(=O)CCCCC | – | -0.179% |
| OCCCCCCCl | – | -11.4% |
| OCCCc1cccnc1 | – | 1.62% |
| N[C@@H](Cc1cc(I)c(Oc2cc(I)c(O)c(I)c2)c(I)c1)C(=O)O | inactive | – |
| COc1ccc2cc([C@H](C)C(=O)O)ccc2c1 | inactive | – |
| CCOC(=N)CC(=O)OCC | – | -3.07% |
| CCC(C)(CCCC(C)C)OC(C)=O (centres undefined) | – | 6.1% |
| CN(C)CC/C=C1/c2ccccc2COc2ccc(CC(=O)O)cc21 | – | -0.648% [at 42.5 µM] |
| Oc1ccc(C(O)CNCCCCCCNCC(O)c2ccc(O)c(O)c2)cc1O (centres undefined) | – | 3.75% [at 42.5 µM] |
| COc1nc(N)nc2c1ncn2[C@@H]1O[C@H](CO)[C@@H](O)[C@@H]1O | – | -4.93% [at 42.5 µM] |
| CCCCCCCCCCCCCCN(C)C | – | 8.85% [at 18.9 µM] |
| CC(O)C#CC(C)O (centres undefined) | – | 13% |

Source: PubChem BioAssay (Tox21)
